Data on 41 compounds can be found in PubChem BioAssay (EPA / NIEHS).

Read-out in assay [1]: Monokine induced gamma interferon (MIG), CXCL9 (gene 4283)
In words: BSK_SAg_MIG: BioMAP Diversity Plus: SAg Assay for Monokine induced gamma interferon (MIG) Biomarker Activity (AID 2283092). The note with it: primary human HUVEC with PBMC; actives raise or lower the signal. Summed up: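 HUVEC plus human PBMC co-culture, chemicals dosed and MIG (CXCL9) quantified by ELISA at 24 h. Bidirectional curve fitting against DMSO as negative control and baseline, so both gain and loss of signal count as activity.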

A short description of assay [2]: BSK_SAg_PBMCCytotoxicity: PBMC Cytotoxicity Assessment in the BioMAP Diversity Plus: SAg Assay (AID 2283093).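 Also: PBMC viability measured as Alamar Blue reduction fluorescence at 546/580 nm; fitted both ways against DMSO so a hit may be loss or gain of signal.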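 As to AC50: PBMC superantigen activated with SEB plus TSST-1 one hour after compound addition.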 The note with it: primary human HUVEC with PBMC. Summed up:
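HUVEC/PBMC co-culture; PBMC exposed to chemical 1 h before SEB and TSST-1 activation (20 ng/mL each), incubated 90 h, then Alamar Blue 6 h, fluorescence 546/580 nm. Bidirectional fit versus DMSO baseline.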

Read-out in assay [3]: Interleukin-8 (IL8), CXCL8 (gene 3576)
In words: BSK_SAg_IL8: BioMAP Diversity Plus: SAg Assay for Interleukin-8 (IL8) Biomarker Activity (AID 2283094). The note with it: primary human HUVEC with PBMC; actives raise or lower the signal. The gist of the method: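 Human umbilical vein endothelial cells co-cultured with PBMC, stimulated with superantigen; IL-8 measured by ELISA 24 h after chemical dosing. Bidirectional fitting versus DMSO; SRB staining in parallel cultures tracks cytotoxicity.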

The nature of assay [4]: BSK_SAg_Proliferation: Cell Proliferation Assessment in the BioMAP Diversity Plus: SAg Assay (AID 2283095). Particulars: primary human HUVEC with PBMC. Summed up:
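Human umbilical vein endothelial cells co-cultured with PBMC; sulforhodamine B total-protein staining (0.1% SRB after 10% TCA fixation, absorbance 560 nm) at 96 h in sub-confluent culture. Fitted bidirectionally against DMSO.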

Assay [5] in a line: BSK_SAg_SRB: Viability Assessment in the BioMAP Diversity Plus: SAg Assay (AID 2283096).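 Also: cells read one day after compound addition; hits may be either gain or loss of signal compared with DMSO.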 Particulars: primary human HUVEC with PBMC. The gist of the method: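 Human umbilical vein endothelial cells co-cultured with PBMC, read 24 h after compound dosing. Total protein measured by sulforhodamine B staining (0.1% SRB after 10% TCA fixation, absorbance 560 nm); bidirectional fit versus DMSO baseline.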

The target in assay [6] is human CYP19A1, CYP19A1 (gene 1588) (UniProt P11511). In words: NVS_ADME_hCYP19A1: NovaScreen (NVS) CYP450-related Enzyme Activity (ADME) Assay for human CYP19A1 (AID 2283098; active = hit-call score of the fitted dose curve at least 0.9, where 1 is the maximum). The gist of the method: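 Recombinant enzyme in a cell-free format, read 0.5 h after dosing by fluorescence from a fluorogenic substrate. Loss of signal was fitted against acetonitrile as baseline. Primary screen in duplicate at 10 uM, actives then tested in concentration series.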

Assay [7] concerns the target human CYP2A6, CYP2A6 (gene 1548) (UniProt P11509). In words: NVS_ADME_hCYP2A6: NovaScreen (NVS) CYP450-related Enzyme Activity (ADME) Assay for human CYP2A6 (AID 2283099; active = hit-call score of the fitted dose curve at least 0.9, where 1 is the maximum). Summed up:
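Recombinant human CYP2A6 expressed in insect cells, cell-free; fluorogenic substrate turnover read by fluorescence intensity 0.5 h after dosing. Primary screen 10 uM in duplicate, then concentration-response up to 20 uM; acetonitrile as negative control.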

Assay [8] addresses human CYP2B6, CYP2B6 (gene 1555) (UniProt P20813). In words: NVS_ADME_hCYP2B6: NovaScreen (NVS) CYP450-related Enzyme Activity (ADME) Assay for human CYP2B6 (AID 2283101; active = hit-call score of the fitted dose curve at least 0.9, where 1 is the maximum). Summed up:
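Recombinant human CYP2B6 with fluorogenic substrate, read by fluorescence intensity 1 h after dosing. Primary screen in duplicate at 10 uM, actives followed in concentration series; signal loss relative to acetonitrile control.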

Assay [9] deals with human CYP1A1, CYP1A1 (gene 1543) (UniProt P04798). The assay is described as follows: NVS_ADME_hCYP1A1: NovaScreen (NVS) CYP450-related Enzyme Activity (ADME) Assay for human CYP1A1 (AID 2283100; active = hit-call score of the fitted dose curve at least 0.9, where 1 is the maximum). Summed up: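 Recombinant CYP1A1 with a fluorogenic substrate, cell-free, read 1 h after dosing; acetonitrile as negative control. Single-concentration screen at 10 uM in duplicate, then concentration-response up to 20 uM for chemicals meeting ~30% inhibition threshold.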

The target of assay [10] is human CYP1A2, CYP1A2 (gene 1544) (UniProt P05177). The assay is described as follows: NVS_ADME_hCYP1A2: NovaScreen (NVS) CYP450-related Enzyme Activity (ADME) Assay for human CYP1A2 (AID 2283102; active = hit-call score of the fitted dose curve at least 0.9, where 1 is the maximum;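 as to AC50: potency for inhibition since loss of fluorescence marks reduced CYP1A2 activity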). Summed up: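 Recombinant human CYP1A2 from insect cells, cell-free, fluorogenic substrate; read 0.5 h after dosing with loss of fluorescence signal indicating inhibition. Primary screen in duplicate at 10 uM, acetonitrile as negative control.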

Results filed as inconclusive are left out. Activity calls are given as the source filed them. The calls were made as follows, unless noted: active = hit-call score of the fitted dose curve at least 0.9, where 1 is the maximum; inactive = score below 0.9.

human CYP1A2, CYP1A2 (gene 1544), sequence (P05177 whole entry, looked up): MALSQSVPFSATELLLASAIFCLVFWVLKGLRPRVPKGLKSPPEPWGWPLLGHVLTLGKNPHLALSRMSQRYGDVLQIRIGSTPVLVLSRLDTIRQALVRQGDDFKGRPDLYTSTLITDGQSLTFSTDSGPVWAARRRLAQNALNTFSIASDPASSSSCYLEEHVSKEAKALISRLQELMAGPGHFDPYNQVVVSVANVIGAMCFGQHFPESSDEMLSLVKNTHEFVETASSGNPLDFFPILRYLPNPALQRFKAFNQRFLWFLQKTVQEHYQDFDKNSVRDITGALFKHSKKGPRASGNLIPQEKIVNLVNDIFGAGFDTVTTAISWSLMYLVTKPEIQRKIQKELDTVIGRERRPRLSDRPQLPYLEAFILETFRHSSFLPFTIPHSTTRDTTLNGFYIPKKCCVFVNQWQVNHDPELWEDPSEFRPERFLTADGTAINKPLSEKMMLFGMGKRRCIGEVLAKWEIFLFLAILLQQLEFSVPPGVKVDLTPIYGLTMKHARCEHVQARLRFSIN
human CYP2B6, CYP2B6 (gene 1555), sequence (P20813 whole entry, looked up): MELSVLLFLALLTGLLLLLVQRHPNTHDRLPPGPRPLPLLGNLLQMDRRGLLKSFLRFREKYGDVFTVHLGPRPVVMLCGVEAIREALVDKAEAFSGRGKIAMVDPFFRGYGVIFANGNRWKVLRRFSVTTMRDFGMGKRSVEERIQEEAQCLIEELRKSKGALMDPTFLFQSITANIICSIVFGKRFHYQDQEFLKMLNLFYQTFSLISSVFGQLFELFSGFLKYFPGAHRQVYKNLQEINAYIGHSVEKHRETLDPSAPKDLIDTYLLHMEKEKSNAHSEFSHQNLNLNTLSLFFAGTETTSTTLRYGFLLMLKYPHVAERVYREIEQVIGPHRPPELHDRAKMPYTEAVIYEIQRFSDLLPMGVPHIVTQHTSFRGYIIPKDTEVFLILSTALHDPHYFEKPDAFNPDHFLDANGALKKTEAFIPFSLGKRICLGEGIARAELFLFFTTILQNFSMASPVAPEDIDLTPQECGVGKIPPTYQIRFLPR
human CYP2A6, CYP2A6 (gene 1548), sequence (P11509 whole entry, looked up): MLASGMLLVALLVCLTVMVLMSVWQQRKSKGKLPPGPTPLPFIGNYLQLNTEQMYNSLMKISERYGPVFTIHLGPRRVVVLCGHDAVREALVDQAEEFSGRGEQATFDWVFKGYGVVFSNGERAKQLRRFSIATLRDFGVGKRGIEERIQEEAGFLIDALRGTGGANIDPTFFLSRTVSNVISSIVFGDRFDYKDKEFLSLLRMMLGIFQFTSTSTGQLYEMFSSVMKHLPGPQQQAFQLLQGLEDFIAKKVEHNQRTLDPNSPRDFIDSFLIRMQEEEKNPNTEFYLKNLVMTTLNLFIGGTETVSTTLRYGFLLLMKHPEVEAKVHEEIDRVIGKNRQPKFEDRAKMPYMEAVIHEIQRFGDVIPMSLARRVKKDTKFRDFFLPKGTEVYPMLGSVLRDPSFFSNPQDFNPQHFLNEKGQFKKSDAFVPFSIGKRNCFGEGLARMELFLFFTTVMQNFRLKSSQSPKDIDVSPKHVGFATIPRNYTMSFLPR
human CYP19A1, CYP19A1 (gene 1588), sequence (P11511 whole entry, looked up): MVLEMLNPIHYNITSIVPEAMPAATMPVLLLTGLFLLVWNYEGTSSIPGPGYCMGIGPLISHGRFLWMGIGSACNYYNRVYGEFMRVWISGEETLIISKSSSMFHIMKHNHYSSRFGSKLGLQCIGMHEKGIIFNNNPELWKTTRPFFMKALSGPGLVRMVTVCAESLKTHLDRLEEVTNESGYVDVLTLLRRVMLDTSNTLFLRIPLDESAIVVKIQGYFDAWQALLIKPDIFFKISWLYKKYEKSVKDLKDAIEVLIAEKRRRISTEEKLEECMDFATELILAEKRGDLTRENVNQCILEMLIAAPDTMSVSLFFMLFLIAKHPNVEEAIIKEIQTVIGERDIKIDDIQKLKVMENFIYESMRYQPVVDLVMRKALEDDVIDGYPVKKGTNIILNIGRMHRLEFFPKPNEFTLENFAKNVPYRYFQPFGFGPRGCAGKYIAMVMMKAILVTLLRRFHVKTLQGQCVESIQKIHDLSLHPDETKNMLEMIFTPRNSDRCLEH
human CYP1A1, CYP1A1 (gene 1543), sequence (P04798 whole entry, looked up): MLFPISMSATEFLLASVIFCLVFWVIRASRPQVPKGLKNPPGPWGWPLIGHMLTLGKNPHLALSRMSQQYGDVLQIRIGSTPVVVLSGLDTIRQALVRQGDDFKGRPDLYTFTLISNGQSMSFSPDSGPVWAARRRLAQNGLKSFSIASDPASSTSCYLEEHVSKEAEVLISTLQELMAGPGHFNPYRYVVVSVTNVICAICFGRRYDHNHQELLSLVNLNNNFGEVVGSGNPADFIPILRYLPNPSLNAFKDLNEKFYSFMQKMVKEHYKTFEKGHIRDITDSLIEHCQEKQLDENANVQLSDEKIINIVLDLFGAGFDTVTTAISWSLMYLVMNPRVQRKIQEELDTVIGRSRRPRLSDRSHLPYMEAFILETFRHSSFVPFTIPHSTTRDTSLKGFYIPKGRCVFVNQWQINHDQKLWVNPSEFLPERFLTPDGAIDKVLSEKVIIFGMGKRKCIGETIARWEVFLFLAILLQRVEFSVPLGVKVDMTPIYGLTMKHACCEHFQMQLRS

As for `NC(=O)Cn1c(=O)cc(CCN2CCN(c3nccc4sccc34)CC2)c2ccc(F)cc21`, the result in assay [1], in [2], in [3], in [4] and in assay [5] was inactive.

Take `CCCCCCC(=O)OCC`: the result in [1], in assay [2], in assay [3], in assay [4] and in assay [5] was inactive.

For the compound `Cc1cc(NC(=O)C(=O)O)cc(C)c1Oc1ccc(O)c2c1CCC2`, the result in assay [1], in [2], in assay [3], in assay [4] and in assay [5] was inactive.

As to `c1cc(-c2ccncc2)ccn1`, the result in assay [1], in assay [2], in [3], in [4] and in assay [5] was inactive.

As for `O=c1[nH]cc(F)c(=O)[nH]1`, the outcome in [1], in assay [2], in [3] and in [5] was inactive. Also, the AC50 – broadly, the concentration at which the activity in the assay is half-maximal – in [4] is 2.48 µM (active).

As to `Cc1ccc(Cl)cc1`, the result in assay [1], in assay [2], in [3], in [4] and in assay [5] was inactive.

With `O=C(O)CCCCC(=O)O`, the result in assay [1], in assay [2], in [3], in assay [4] and in assay [5] was inactive.

In the case of `O=C(OCCCCCOC(=O)c1ccccc1)c1ccccc1`, the result in assay [1], in assay [2], in assay [3], in assay [4] and in [5] was inactive.

Take `CC(=O)Oc1ccccc1C(=O)O`: the outcome in assay [1], in assay [2], in [3], in [4] and in assay [5] was inactive.

Consider `CCCCCCCCCCCCCCCC`, for which the result in [1], in assay [2], in assay [3], in assay [4] and in assay [5] was inactive.

As for `Cc1cccc([N+](=O)[O-])c1C`, the result in [1], in assay [2], in assay [3], in assay [4] and in [5] was inactive.

Turning to `Cc1ccc(C)c(C)c1`, the result in [1], in assay [2], in assay [3], in assay [4] and in assay [5] was inactive.

With `C1CCC(SSC2CCCCC2)CC1`, the outcome in assay [1], in assay [3] and in assay [5] was inactive. In addition, the figures for the AC50 in assay [2] and in assay [4] were 16.1 µM (active) and 15 µM (active), respectively.

Take `COc1cc(S(=O)(=O)O)c(C)cc1N=Nc1c(O)ccc2cc(S(=O)(=O)O)ccc12`: the result in assay [1], in assay [2], in [3], in assay [4] and in [5] was inactive.

For `Cc1c(C(=O)O)c(O)cc2c1C(=O)c1c(O)c([C@@H]3O[C@H](CO)[C@@H](O)[C@H](O)[C@H]3O)c(O)c(O)c1C2=O`, the outcome in assay [1], in assay [2], in [3], in assay [4], in [5] and in assay [6] was inactive.

On to `COCCOCCOC`, for which the result in assay [1], in assay [2], in [3], in assay [4] and in assay [5] was inactive.

As to `Cc1ccc(C)c(O)c1C`, the outcome in [1], in [2], in assay [3], in assay [4], in assay [5] and in assay [7] was inactive.

Regarding `Clc1cc(Cl)c(Cl)cc1Cl`, the outcome in assay [1], in assay [2], in assay [3], in assay [4] and in [5] was inactive.

In the case of `COc1ccc2c(c1)c(CC(=O)O)c(C)n2C(=O)c1ccc(Cl)cc1`, the result in assay [1], in assay [2], in assay [3], in assay [4], in [5] and in assay [8] was inactive.

Turning to `CNCc1cc(F)ccc1Oc1ccc(Cl)c(Cl)c1`, the outcome in assay [1] and in assay [5] was inactive. The AC50 in assay [2] is 25.7 µM (active); in assay [3] it was 20 µM (active); in assay [4], 26.1 µM (active).

Regarding `CCOc1ccc2c(c1)C(C)=CC(C)(C)N2`, the outcome in assay [1], in [3], in assay [5], in assay [9] and in assay [10] was inactive. Besides, the figures for the AC50 in assay [2], in assay [4] and in [8] were 10.1 µM (active), 24.8 µM (active) and 11.6 µM (active), respectively.

Consider `FC(F)(F)C(F)(F)C(F)(F)C(F)(F)C(F)(F)C(F)(F)CCI`, for which the result in assay [1], in assay [2], in [3], in assay [4] and in assay [5] was inactive.

On to `CC1(C)CC(N=C=O)CC(C)(CN=C=O)C1` (configuration not stated), for which the result in assay [1], in assay [2], in [3], in assay [4], in assay [5] and in [10] was inactive.

Regarding `O=C(O)Cc1ccccc1Nc1c(Cl)cccc1Cl`, the outcome in assay [1], in assay [2], in assay [3], in [5] and in [10] was inactive. In assay [4], the concentration at half-maximal activity (AC50) is 15.6 µM (active).

Regarding `CC(=O)OC/C=C(\C)CCC=C(C)C`, the outcome in assay [1], in assay [2], in assay [3], in [4] and in [5] was inactive.

Take `Cc1nc(-c2ccc3c(c2)CCN(CCC2CCC(NC(=O)/C=C/c4ccc(F)cc4)CC2)CC3)no1` (configuration not stated): the outcome in [1], in assay [2], in [3], in assay [4], in [5] and in [6] was inactive.

On to `CC1=C(/C=C/C(C)=C/C=C/C(C)=C/CO)C(C)(C)CCC1`, for which the result in assay [1], in assay [2], in assay [3], in assay [5] and in assay [7] was inactive. In addition, the concentration at half-maximal activity (AC50) in [4] was 26.1 µM (active).

For the compound `C=CCOC(=O)c1ccccc1C(=O)OCC=C`, the result in assay [1], in assay [2], in assay [3], in [4] and in assay [5] was inactive. Further, the AC50 in [8] was 7.79 µM (active); in assay [10], 3.03 µM (active).

Consider `CCOC(=O)CCC(=O)OCC`, for which the outcome in assay [1], in [2], in assay [3], in assay [4], in assay [5] and in [8] was inactive. Further, in [10], the compound was called inactive.

Turning to `O=C(N[C@@H](Cc1ccccc1)[C@@H](O)C(=O)N1C[C@@H](O)[C@@H](O)C1)c1cc2cc(Cl)ccc2[nH]1`, the outcome in assay [1], in assay [2], in assay [3], in assay [4], in [5] and in assay [10] was inactive.

For `CC(=O)C(C)=CC1C(C)=CCCC1(C)C` (configuration not stated), the outcome in assay [1], in assay [2], in assay [3], in assay [4] and in assay [5] was inactive.

As to `CC(=O)OCCOCCOCCOC(C)=O`, the outcome in assay [1], in assay [2], in [3], in assay [4] and in assay [5] was inactive.

For `Nc1ccc2c(c1)C(=O)c1ccccc1C2=O`, the outcome in [1], in [2], in assay [3], in assay [4], in [5] and in assay [7] was inactive. For the same compound, the call in [8] was inactive. In assay [10], the AC50 is 4.65 µM (active).

As for `CC=Cc1ccc(O)c(OC)c1`, the outcome in [1], in [2], in [3], in [4], in assay [5] and in assay [8] was inactive.

On to `Oc1ccc2c(c1)OC[C@@H](N1CCC(O)(c3ccc(F)cc3)CC1)[C@H]2O`, for which the result in assay [1], in [2], in assay [3], in assay [4], in assay [5] and in [10] was inactive. Moreover, the AC50 in assay [8] is 6.22 µM (active).

As to `COc1ccc(S(=O)(=O)N2C(=O)[C@@](c3ccccc3OC)(N3C[C@H](O)C[C@H]3C(=O)N(C)C)c3cc(Cl)ccc32)c(OC)c1`, the result in [1], in [2] and in [9] was inactive. Moreover, the AC50 in assay [3] is 20 µM (active); in assay [4], 29.4 µM (active); in [5], 29.7 µM (active).

`COc1cc(-c2nc(NC(=O)c3cc4cc(C)cc(C)c4n3CC(=O)O)sc2CCC2CCCCC2)c(OC)cc1Cl`: the AC50 is 4.63 µM (active) in [1]; 16.9 µM (active) in assay [2]; 16.9 µM (active) in [3]; 3.49 µM (active) in assay [4]; 3.85 µM (active) in [5].

For `Cc1cccc(C)c1O`, the outcome in assay [1], in [2], in [3], in assay [4] and in assay [5] was inactive.

Regarding `C[Si]1(C)O[Si](C)(C)O[Si](C)(C)O[Si](C)(C)O1`, the result in assay [1], in [2], in assay [3], in assay [4] and in [5] was inactive.

For the compound `CCCCOC(=O)CCCCCCCCC(=O)OCCCC`, the result in assay [1], in assay [2], in [3], in assay [4] and in assay [5] was inactive.

For `Nc1ccccc1N`, the result in [1], in assay [2], in assay [3], in assay [4] and in [5] was inactive.
